# Reference: the supplement of paper PMC10849652
# The full data set covers some 7,900 targets. This sample favours those with a hit. About 0.6% of all pairs of compound and target were hits. Values without a mark were called inactive.
# What was measured:
# Assay in all cases: log2 fold change, soluble protein after heating vs DMSO (PISA); higher = thermal stabilisation; K562 cells, 10 uM, 30 min; active = over 0.2 and 3.5 SD of the protein, either way, in both replicates (recomputed)
# [1] = compound: CC[C@@H]1C(=O)N(C)c2cnc(Nc3ccc(C(=O)NC4CCN(C)CC4)cc3OC)nc2N1C1CCCC1
# Procedure, shortened: (§1)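 Values are thermal stability changes relative to control samples and are taken from duplicates. They are stated as log2 fold changes. Before quantification by TMTpro 16plex LC-MS/MS with equalised channel sums, K562 cells at 2×10^6 cells/mL were treated with 10 μM compound for 30 min, heated in aliquots for 3 min across 48°C-58°C, pooled, extracted in PBS with 0.5% NP-40 at 4°C, and centrifuged at 21,000xg for 90 min to give the soluble supernatant.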
# epoxomicin = compound: CC[C@H](C)[C@@H](C(=O)N[C@@H]([C@@H](C)O)C(=O)N[C@@H](CC(C)C)C(=O)[C@]1(CO1)C)NC(=O)[C@H]([C@@H](C)CC)N(C)C(=O)C [epoxomicin]
# Procedure, shortened: as §1
# [2] = compound: CCn1c(C(=O)N(C2CC2)C2CC2)cc2c3c(ncn3C)c(Nc3cc(C)n(C)n3)nc21
# Procedure, shortened: as §1
# [3] = compound: CCn1cc(-c2ccnc3[nH]c(-c4cccc(CN(C)C)c4)cc23)c(-c2ccc(NC(=O)N(C)C)cc2)n1
# Procedure, shortened: as §1
# [4] = compound: CN(C)CC(=O)Nc1ccc2[nH]c(=O)c3ccccc3c2c1
# Procedure, shortened: as §1
# rosiglitazone = compound: CN(CCOC1=CC=C(C=C1)C[C@H]2C(=O)NC(=O)S2)C3=CC=CC=N3 (racemic) [rosiglitazone]
# Procedure, shortened: as §1
# [5] = compound: CN1C2=C(C3=C1C(=O)N(N=C3)CC4=CC(=CC=C4)N)SC(=C2)S(=O)C
# Procedure, shortened: as §1
# [6] = compound: CN1CCC(CNc2ccc3ncc(-c4cccc(OC(F)(F)F)c4)n3n2)CC1
# Procedure, shortened: as §1
# [7] = compound: CC[C@H](C)N1C=C(C2=C(C=C(C=C21)C3=CN=C(C=C3)N4CCNCC4)C(=O)NCC5=C(C=C(NC5=O)C)C)C
# Procedure, shortened: as §1
# volasertib = compound: CC[C@@H]1C(=O)N(C)c2cnc(Nc3ccc(C(=O)N[C@H]4CC[C@H](N5CCN(CC6CC6)CC5)CC4)cc3OC)nc2N1C(C)C [volasertib]
# Procedure, shortened: as §1
# Chain of UniProt Q9UNA0 (Q9UNA0 whole entry, looked up): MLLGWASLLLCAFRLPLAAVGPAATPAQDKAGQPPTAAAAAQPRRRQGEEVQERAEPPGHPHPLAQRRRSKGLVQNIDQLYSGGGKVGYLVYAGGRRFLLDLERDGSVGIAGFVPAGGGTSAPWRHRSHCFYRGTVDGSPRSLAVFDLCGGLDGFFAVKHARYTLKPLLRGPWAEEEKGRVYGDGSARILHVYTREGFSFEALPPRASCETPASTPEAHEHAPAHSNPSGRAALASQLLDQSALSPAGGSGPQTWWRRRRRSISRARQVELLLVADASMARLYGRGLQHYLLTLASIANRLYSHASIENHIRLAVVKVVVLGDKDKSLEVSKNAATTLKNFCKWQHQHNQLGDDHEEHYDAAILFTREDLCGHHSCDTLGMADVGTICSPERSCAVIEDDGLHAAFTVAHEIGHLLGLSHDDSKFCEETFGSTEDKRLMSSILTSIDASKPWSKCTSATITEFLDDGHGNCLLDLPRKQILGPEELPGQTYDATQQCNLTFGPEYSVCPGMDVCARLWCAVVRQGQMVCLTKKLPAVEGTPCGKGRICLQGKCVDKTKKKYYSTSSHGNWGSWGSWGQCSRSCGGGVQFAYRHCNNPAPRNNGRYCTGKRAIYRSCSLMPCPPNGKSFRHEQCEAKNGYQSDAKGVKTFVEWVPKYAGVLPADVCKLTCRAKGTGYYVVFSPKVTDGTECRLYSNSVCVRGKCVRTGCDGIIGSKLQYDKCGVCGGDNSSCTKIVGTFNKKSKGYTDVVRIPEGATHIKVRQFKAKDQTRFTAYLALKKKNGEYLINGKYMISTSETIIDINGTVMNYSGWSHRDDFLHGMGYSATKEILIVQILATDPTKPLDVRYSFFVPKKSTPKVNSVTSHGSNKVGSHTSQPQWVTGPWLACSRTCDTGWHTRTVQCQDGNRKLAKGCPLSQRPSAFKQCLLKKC
# Chain of UniProt P25440 (P25440 whole entry, looked up): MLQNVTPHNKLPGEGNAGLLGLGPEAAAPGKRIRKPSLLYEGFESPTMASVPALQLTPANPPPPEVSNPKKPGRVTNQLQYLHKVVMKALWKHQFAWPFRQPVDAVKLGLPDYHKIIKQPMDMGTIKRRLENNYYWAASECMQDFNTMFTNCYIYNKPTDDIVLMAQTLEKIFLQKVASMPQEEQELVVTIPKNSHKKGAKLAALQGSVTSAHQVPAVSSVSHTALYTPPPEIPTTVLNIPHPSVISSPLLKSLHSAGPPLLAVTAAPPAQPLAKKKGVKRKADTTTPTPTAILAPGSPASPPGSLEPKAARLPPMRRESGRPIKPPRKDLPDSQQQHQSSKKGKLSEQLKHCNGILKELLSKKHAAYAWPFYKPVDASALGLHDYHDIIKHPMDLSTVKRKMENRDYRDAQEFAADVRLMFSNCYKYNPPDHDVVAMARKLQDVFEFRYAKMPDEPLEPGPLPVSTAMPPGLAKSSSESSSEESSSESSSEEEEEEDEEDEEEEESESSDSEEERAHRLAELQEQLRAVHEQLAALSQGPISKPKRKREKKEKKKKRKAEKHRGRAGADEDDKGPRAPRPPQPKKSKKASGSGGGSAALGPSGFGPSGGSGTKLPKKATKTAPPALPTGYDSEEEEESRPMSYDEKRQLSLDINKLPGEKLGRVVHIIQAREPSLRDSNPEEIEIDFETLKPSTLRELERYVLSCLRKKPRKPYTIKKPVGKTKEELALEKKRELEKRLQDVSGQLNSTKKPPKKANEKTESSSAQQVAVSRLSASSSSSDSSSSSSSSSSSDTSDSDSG
# Chain of UniProt P17544 (P17544 whole entry, looked up): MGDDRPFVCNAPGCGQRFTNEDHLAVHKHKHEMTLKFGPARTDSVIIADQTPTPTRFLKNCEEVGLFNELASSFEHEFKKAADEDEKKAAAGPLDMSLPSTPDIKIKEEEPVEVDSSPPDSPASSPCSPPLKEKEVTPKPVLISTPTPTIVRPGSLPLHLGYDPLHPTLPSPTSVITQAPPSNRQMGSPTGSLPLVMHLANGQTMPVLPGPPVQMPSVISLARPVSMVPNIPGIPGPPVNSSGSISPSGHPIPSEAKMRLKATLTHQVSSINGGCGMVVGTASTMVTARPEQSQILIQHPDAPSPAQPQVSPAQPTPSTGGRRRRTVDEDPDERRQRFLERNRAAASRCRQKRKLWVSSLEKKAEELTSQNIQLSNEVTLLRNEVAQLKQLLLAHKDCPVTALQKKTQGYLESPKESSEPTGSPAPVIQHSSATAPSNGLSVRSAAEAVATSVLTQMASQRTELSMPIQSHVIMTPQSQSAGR
# Chain of UniProt Q9HCU9 (Q9HCU9 whole entry, looked up): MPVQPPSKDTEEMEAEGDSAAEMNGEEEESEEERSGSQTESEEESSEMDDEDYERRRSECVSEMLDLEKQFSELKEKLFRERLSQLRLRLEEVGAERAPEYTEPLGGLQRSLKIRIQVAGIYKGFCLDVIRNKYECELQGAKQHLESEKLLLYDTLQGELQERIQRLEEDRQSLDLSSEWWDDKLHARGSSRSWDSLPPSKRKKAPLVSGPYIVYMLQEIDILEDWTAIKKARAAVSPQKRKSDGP
# Chain of UniProt P05091 (P05091 whole entry, looked up): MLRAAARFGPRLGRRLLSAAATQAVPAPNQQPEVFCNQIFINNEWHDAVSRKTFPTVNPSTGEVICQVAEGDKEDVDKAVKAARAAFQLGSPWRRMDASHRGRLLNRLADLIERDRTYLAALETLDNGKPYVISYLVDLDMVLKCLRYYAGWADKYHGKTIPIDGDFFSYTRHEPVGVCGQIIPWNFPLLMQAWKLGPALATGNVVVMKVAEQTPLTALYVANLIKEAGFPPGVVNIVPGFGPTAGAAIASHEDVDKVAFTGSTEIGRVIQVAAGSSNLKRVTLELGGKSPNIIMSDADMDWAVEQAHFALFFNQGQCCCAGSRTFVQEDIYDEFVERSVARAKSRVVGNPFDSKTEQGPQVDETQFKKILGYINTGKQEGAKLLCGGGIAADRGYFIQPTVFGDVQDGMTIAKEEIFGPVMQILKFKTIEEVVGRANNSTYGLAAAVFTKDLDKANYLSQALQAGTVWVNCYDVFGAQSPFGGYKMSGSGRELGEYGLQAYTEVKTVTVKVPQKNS
# Chain of UniProt P55008 (P55008 whole entry, looked up): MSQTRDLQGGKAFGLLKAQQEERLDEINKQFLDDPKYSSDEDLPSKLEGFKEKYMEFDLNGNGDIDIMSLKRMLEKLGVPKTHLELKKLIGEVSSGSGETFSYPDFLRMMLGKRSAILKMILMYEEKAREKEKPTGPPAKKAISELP
# Chain of UniProt P35611 (P35611 whole entry, looked up): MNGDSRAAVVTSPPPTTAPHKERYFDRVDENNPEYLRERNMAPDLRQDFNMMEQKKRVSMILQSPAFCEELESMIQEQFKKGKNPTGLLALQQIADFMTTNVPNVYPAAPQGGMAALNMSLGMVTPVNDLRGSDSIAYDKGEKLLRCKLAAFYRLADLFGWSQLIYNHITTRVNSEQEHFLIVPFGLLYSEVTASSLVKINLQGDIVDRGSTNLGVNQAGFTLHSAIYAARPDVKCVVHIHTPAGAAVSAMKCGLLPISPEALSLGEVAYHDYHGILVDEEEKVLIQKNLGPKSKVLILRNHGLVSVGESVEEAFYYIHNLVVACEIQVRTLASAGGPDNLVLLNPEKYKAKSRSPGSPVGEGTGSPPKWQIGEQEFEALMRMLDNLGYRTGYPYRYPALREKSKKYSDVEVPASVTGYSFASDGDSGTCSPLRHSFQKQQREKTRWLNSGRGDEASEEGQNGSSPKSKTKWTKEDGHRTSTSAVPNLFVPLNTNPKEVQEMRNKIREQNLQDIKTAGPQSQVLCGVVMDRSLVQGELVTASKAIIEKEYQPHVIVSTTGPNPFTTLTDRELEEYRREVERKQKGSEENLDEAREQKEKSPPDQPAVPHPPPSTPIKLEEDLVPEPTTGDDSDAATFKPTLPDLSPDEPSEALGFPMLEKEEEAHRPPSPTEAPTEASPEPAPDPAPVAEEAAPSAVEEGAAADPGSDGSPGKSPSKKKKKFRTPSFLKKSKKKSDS
# Chain of UniProt P54922 (P54922 whole entry, looked up): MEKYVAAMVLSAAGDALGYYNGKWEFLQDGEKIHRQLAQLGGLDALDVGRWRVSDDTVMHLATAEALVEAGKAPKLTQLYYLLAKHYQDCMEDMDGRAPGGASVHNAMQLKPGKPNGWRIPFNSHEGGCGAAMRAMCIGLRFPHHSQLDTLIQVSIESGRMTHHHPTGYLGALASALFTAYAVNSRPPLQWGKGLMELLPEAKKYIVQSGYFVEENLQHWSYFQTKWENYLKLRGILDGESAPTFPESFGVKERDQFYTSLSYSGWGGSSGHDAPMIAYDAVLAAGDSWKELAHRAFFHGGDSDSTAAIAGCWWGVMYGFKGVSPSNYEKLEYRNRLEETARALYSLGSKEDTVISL
# Chain of UniProt Q9UEY8 (Q9UEY8 whole entry, looked up): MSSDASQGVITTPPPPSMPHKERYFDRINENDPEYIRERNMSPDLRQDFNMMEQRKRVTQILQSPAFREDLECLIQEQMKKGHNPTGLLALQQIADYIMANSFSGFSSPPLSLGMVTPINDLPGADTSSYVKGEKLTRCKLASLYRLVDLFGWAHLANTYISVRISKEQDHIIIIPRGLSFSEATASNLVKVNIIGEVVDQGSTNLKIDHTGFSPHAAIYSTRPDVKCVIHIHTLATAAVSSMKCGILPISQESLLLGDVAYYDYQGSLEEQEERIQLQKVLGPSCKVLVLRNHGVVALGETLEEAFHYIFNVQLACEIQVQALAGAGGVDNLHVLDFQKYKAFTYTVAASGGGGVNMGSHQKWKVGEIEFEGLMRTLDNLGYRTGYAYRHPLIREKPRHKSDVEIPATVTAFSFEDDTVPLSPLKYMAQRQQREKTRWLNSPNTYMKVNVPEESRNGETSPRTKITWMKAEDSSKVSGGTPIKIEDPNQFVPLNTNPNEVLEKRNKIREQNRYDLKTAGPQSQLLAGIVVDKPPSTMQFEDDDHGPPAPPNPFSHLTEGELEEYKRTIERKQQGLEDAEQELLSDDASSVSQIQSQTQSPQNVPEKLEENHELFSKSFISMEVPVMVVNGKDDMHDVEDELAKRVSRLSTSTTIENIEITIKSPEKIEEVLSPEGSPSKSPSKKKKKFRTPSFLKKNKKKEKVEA
Target,log2 fold change [1],log2 fold change (epoxomicin),log2 fold change [2],log2 fold change [3],log2 fold change [4],log2 fold change (rosiglitazone),log2 fold change [5],log2 fold change [6],log2 fold change [7],log2 fold change (volasertib)
AFDN isoform 1 (UniProt P55196),-0.019,0.064,-0.104,-0.075,-0.069,0.104,0.111,0.062,,
ATXN7L3 isoform 2 (UniProt Q14CW9),-0.042,,0.036,,,-0.2,,,-0.166,
ACTR3B (UniProt Q9P1U1),,,0.038,-0.047,-0.05,,,0.048,0.261,-0.063
ADD1 isoform 4 (UniProt P35611),,-0.431,,-0.001,,-0.077,,0.086,,
ARHGAP25 isoform 4 (UniProt P42331),-0.031,0.083,-0.103,0.072,0.134,0.088,0.127,-0.221,-0.031,
ARL4A (UniProt P40617),,,,,,0.063,,,,
ATP6V0A1 (UniProt Q93050),,,,,,-0.082,,,,
ANGEL1 (UniProt Q9UNK9),,,,,0.038,-0.008,,,,
BRMS1 (UniProt Q9HCU9),-0.034,-0.018,,0.144,,,-0.092,-0.124,,
ADPRH (UniProt P54922),,-0.04,-0.067,0.097,0.1,0.141,,-0.313,0.036,0.108
ADAM15 (UniProt Q13444),,0.034,-0.177,-0.001,0.066,-0.099,-0.028,-0.016,-0.02,-0.103
ARMC8 isoform 6 (UniProt Q8IUR7),,,-0.196,,0.016,-0.004,,,0.048,
ADD3 isoform 2 (UniProt Q9UEY8),0.021,-0.022,,0.066,0.036,,-0.093,-0.128,,-0.037
ALDH2 isoform 2 (UniProt P05091),0.183,-0.176,,-0.014,-0.015,0.19,,-0.072,,0.033
"BRAF, A0A2R8Y8E0",,,-0.078,,,,,,0.047,
AASDH (UniProt Q4L235),,0.028,-0.018,0.149,0.189,-0.044,-0.019,0.004,0.141,-0.445 (active)
AUNIP isoform 2 (UniProt Q9H7T9),,,0.013,,-0.163,,-0.031,,,-0.03
AZI2 (UniProt Q9H6S1),-0.021,,-0.041,,0.062,-0.001,,,-0.063,
BRD8 isoform 2 (UniProt Q9H0E9),0.036,-0.105,-0.045,0.219,0.432 (active),-0.018,0.087,-0.327,,0.025
ARFIP1 isoform 2 (UniProt P53367),,-0.004,-0.102,0.259,,0.088,-0.124,-0.512 (active),0.071,-0.134
ABCA4 (UniProt P78363),0.117,-0.046,-0.172,-0.163,,0.015,,-0.087,-0.202,
AIF1 (UniProt P55008),,-0.727 (active),0.078,,0.01,-0.045,,,,0.047
AP2M1 (UniProt C9JTK4),0.03,0.027,,,-0.243,-0.016,-0.049,,-0.051,
ALKBH4 (UniProt Q9NXW9),-0.064,0.117,-0.02,-0.023,0.056,0.037,-0.077,-0.082,,-0.263
AKNA (UniProt Q7Z591),,,0.054,,,,,,,0.015
BRD2 isoform 2 (UniProt P25440),,,0.104,0.486,0.115,0.24,-0.132,0.129,,1.76 (active)
ADAMTS5 (UniProt Q9UNA0),0.011,,-0.092,-0.16,0.045,-0.035,-0.018,-0.039,-0.211,
AUH (UniProt Q13825),0.011,,-0.129,-0.094,0.128,0.021,-0.183,0.086,,0.486 (active)
ACSL6 isoform 1 (UniProt Q9UKU0),,-0.159,0.01,-0.014,0.149,-0.069,-0.226,-0.459 (active),0.08,
ATF7 isoform 6 (UniProt P17544),,-0.028,0.007,,0.03,-0.011,-0.06,,0.041,-0.014
